Experimental data published in PubChem BioAssay (NCATS).
Records with an inconclusive call do not appear. A number with no mark means an inactive call. Calls follow the shape of the dose curve; as a rule, active = well fitted curve in either direction with a large enough effect (not every such curve was filed as active); inconclusive = small, poorly fitted or top-dose-only effect, or another doubt; inactive = flat fitted curve, though single readings scatter.

test: AP1 Signaling Pathway (AID 357); conditions: ME-180 (cervical carcinoma) AP-1-bla reporter, EGF-induced, beta-lactamase ratio, 5 h; at 17.2 µM (top of the series) unless noted;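 also: ME-180 reporter cells stimulated with EGF at its EC50 level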
Excerpt: NCGC Assay Overview: Activator protein-1 (AP-1), a transcription factor, plays an important role in tumor genesis by regulating genes involved in cell proliferation, differentiation, apoptosis, and angiogenesis. AP-1 activity is induced by a complex network of signaling pathways that involves extracellular signals, such as growth factors. The AP-1 protein complex formed from c-Fos and c-Jun binding to the AP-1 response element results in transcriptional activation of genes containing such elements within their promoter. Low molecular weight molecules have been discovered and developed to modulate various components of these signaling pathways, for example, MAP kinase inhibitors. However, many points of pathway modulation remain untested due to the lack of chemical probes making this signaling locus of general interest. Using a beta-lactamase reporter-gene under control of the AP-1 response element, a cell-based assay [CellSensor(TM) AP-1-bla ME-180 developed by Invitrogen Corp.] was used to measure EGF-induced signaling. Library compounds were measured for their ability to modulate positively or negatively the action of EC50 EGF on reporter gene activity. Compounds were screened in a titration series in 1536-well format. Positive and negative modulators were identified based on the AC50 values derived from the screening data.
NCGC Assay Protocol Summary: 2500 cells/5uL in Opti-MEM medium containing 0.5% dialyzed FBS, 0.1 mM NEAA, 1 mM sodium pyruvate and 10 mM HEPES was dispensed into 1536-well plates and cells were cultured at 37 degrees Celsius overnight. […] After centrifugation at 1000 rpm for 2 seconds the plates were incubated at 37 degrees Celsius for 5 hours. 1 uL of CCF4-dye mixture was added to each well. After incubated at room temperature for 2.5 hours the plates were measured on an EnVision plate reader at Excitation 405nm, Emission1=460nm and Emission 2=530nm. The %Activity was determined from the ratio of 460nm/530nm.
% is scaled to controls: 0 for no effect and ±100 for the full control effect.

| Compound | activity change, negative = inhibition |
| --- | --- |
| CCCC[N+]1(C)[C@@H]2CC(OC(=O)[C@@H](CO)c3ccccc3)C[C@H]1[C@H]1O[C@H]12 (stereo not given in full) | 5.93% [at 38 µM] |
| COc1ccc(-n2c(SC)nc3ccccc3c2=O)cc1 | 0.0474% |
| CC1=NOC2(C)Nc3ncnn3C(c3ccccc3)C12 (stereo not given) | 20.5% |
| CN1CCc2nc(SCC(=O)OC(C)(C)C)c(C#N)cc2C1 | -5.69% |
| CCCCSP1(=S)NCCCO1 (stereo not given) | 2.22% |
| O=[N+]([O-])c1ccc(O[C@H]2O[C@@H](CO)[C@@H](O)[C@@H](O)[C@@H]2F)c([N+](=O)[O-])c1 | -3.88% [at 38 µM] |
| Nc1ccc(C2(c3ccc(N)cc3)CN3CCC2CC3)cc1 | 7.52% |
| C=CCn1c(O)c(C=NCCN(C)C)c(=O)[nH]c1=O | 1.63% |
| COc1ccc2c(c1OC)C(=O)OC2c1c(O)n(C2CCCCC2)c(=O)[nH]c1=O (stereo not given) | -13.3% |
| O=c1[nH]c(=O)n(-c2cccc(Cl)c2)c(O)c1C=NCCN1CCCCC1 | -0.739% |
| CC1(C)CC(=O)C(C=NCCN2CCN(C(=O)Cc3ccc(F)cc3)CC2)=C(O)C1 | -0.912% |
| CC(=O)OC1(Cc2ccccc2)CN2CCC1c1ccccc12 (stereo not given) | -0.0283% |
| C[N+]1(C)CCO[C@@](O)(c2ccc(-c3ccc([C@]4(O)C[N+](C)(C)CCO4)cc3)cc2)C1 | -2.41% [at 38 µM] |
| COc1ccccc1-n1c(O)c(C=NCCCn2ccnc2)c(=O)[nH]c1=O | 6.21% |
| C/C=C(\C)C(=O)O[C@@H]1C(C)=C2[C@H]([C@@H]1OC(=O)CCCCCCC)[C@@](C)(OC(C)=O)C[C@@H](OC(=O)CCC)[C@@]1(O)[C@H]2OC(=O)[C@]1(C)O | 19.3% [at 38 µM] |
| CCN1C[C@]2(C)CC[C@@H](O)[C@]34[C@@H]5CC6[C@@H](OC)C[C@@](O)([C@H]5[C@@H]6O)[C@@H](C[C@@H]23)[C@H]14 | 5.54% [at 38 µM] |
| N[C@]1(C(=O)O)CC[C@@H](C(=O)O)C1 | -3.05% [at 38 µM] |
| CCCCc1nc2ccccc2c(=O)n1-c1ccccc1O | -4.36% |
| C=CCC1(CN2CCCCCC2=O)C(=O)NC(=O)NC1=O | 1.22% |
| O[C@@H]1CCCC[C@H]1N1CCC(c2ccccc2)CC1 | -6.58% [at 38 µM] |

| Compound | activity change, negative = inhibition |
| --- | --- |
| O=C1C2CCN(CC2)[C@@H]1Cc1ccc2ccccc2c1O | 6.63% |
| O=c1[nH]c(O)c(C=NC2CCN(Cc3ccccc3)CC2)c(=O)[nH]1 | 5.09% |
| NC(=NCCC[C@@H](N)C(=O)O)N[N+](=O)[O-] | 2.85% [at 38 µM] |
| Oc1ccc2c3c1O[C@@H]1[C@@H](O)CC[C@]4(O)[C@H](C2)N(CC2CCC2)CC[C@@]314 | 2.34% [at 38 µM] |
| COc1cccc(CN2CCN(C(=O)COc3ccc4ccccc4c3)CC2)c1 | 2% |
| OCCOCC#CCN1CCOCC1 | 12.1% |
| C=CCOC(=O)C1=C(C)OC(N)=C(C#N)C12C(=O)N(CN1CCOCC1)c1ccccc12 (stereo not given) | 2.42% |
| CCOc1ccccc1-n1c(O)c(C=Nc2c(C)n(C)n(-c3ccccc3)c2=O)c(=O)[nH]c1=O | -0.373% |
| Cc1ccc(-n2c(O)c(C=NCCN3CCOCC3)c(=O)[nH]c2=O)cc1 | 6.04% |
| CC(C)(C)c1ccc(O)c(C[N+](C)(C)C)c1 | -0.0649% [at 7.69 µM] |
| O=C(CN1CCN(CCO)CC1)Nc1ccc(Cl)cc1C(=O)c1ccccc1 | 3.2% |
| COc1ccc(Cn2c(O)c(C=NCCCn3ccnc3)c(=O)[nH]c2=O)cc1 | -15.8% |
| C[C@@H](Cc1ccc2c(c1)OC(C(=O)O)(C(=O)O)O2)NC[C@H](O)c1cccc(Cl)c1 | -9.81% [at 38 µM] |
| Cc1ccc2c(c1)[C@@H]1CN(C)CC[C@@H]1N2C(=O)Nc1cccc(C(F)(F)F)c1 | 28.8% |
| CN1CC=C2C(C#N)=C(N)C(C#N)(C#N)C(c3ccncc3)C2C1 (stereo not given) | 21.4% |
| COc1ccc(C2SCC(=O)Nc3c2c(=O)[nH]n3C2CCCCC2)cc1 (stereo not given) | -14.7% |
| Cc1c(N=Cc2c(O)n(Cc3ccco3)c(=O)[nH]c2=O)c(=O)n(-c2ccccc2)n1C | -3.26% |
| NCC1(c2ccc3c(c2)OCCO3)CCCC1 | 3.9% |
| CCCCCCn1c(O)c(C(C)=NC)c(=O)[nH]c1=O | -9.96% |
| CCCCC1(CN2CCCC2=O)C(=O)NC(=O)NC1=O | 7.49% |
